uPA surface inh: qHTS for Inhibitors of Cell Surface uPA Generation | AID 540303, 2011 | 330,000 tested, 0.31% active | cell surface uPA generation assay, qHTS | Potency, µM (series often up to 38.3 µM), for inactives: at the highest dose activity change, negative = inhibition, actives largely listed as inhibitors; active = well fitted inhibition curve with a large enough effect; inconclusive = small, poorly fitted or top-dose-only effect; inactive = no such curve, though single readings can be large or run the other way; tested in mouse RAW 264.7 cells; also: potency is read from the fitted curve at half-maximal effect; % is scaled to controls: 0 for no effect and ±100 for the full control effect; nearly all actives have a fitted effect of over 55% in size
DT40 TDP1 CPT: qHTS for Inhibitors of human tyrosyl-DNA phosphodiesterase 1 (TDP1): qHTS in cells in presence of CPT | chicken DT40 Tdp1-/-;hTDP1 cells + 20 nM CPT, ATP luminescence, 48 h | 420,000 tested, 12% active | Potency, µM (highest dose often 46.2 µM), for the others: at the top dose activity change, negative = growth inhibition, most hits filed as inhibitors | AID 686979, 2013; also: potency is read from the fitted curve at half-maximal effect; % is scaled to controls: 0 for no effect and ±100 for the full control effect; nearly all actives have a fitted effect of over 55% in size
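Cell growth measured by CellTiter-Glo luminescence after a minimum 48 h, 37 C compound exposure with 20 nM CPT in Tdp1-knockout DT40 cells stably expressing hTDP1, seeded 400/well; qHTS titration format.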
DT40 TDP1 no CPT: qHTS for Inhibitors of human tyrosyl-DNA phosphodiesterase 1 (TDP1): qHTS in cells in absence of CPT; 420,000 tested, 15% active; Potency, µM (series often up to 46.2 µM), for inactives: at the highest dose activity change, negative = growth inhibition, usual class: inhibitors; AID 686978, 2013; DT40 Tdp1-/- hTDP1 cells, no CPT, ATP luminescence, 48 h; also: potency is read from the fitted curve at half-maximal effect; % is scaled to controls: 0 for no effect and ±100 for the full control effect; nearly all actives have a fitted effect of over 55% in size
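Stably hTDP1-transfected Tdp1-null chicken DT40 cells were treated with library compounds minus camptothecin and grown for at least 48 hr at 37 °C, after which cellular ATP was quantified by luminescence.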
miR-21 reporter: qHTS Assay for Modulators of miRNAs and/orActivators of miR-21; Potency, µM (titrated, usually from 38.3 µM), without a hit: top-dose activity change, positive = activation, most hits filed as activators; HeLa miR-21 FLuc reporter, luciferase, 48 h; 340,000 tested, under 10 active; AID 2288, 2010;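 also: % of control where 0% means no effect; miR-21 action dims this reporter so a rising signal means less miR-21 action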
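Luminescence from a firefly luciferase reporter carrying a miR-21 binding site downstream, stably expressed under a CMV promoter in HeLa cells that make miR-21 endogenously, reports miRNA modulation after 48 h compound exposure up to approximately 40uM final.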
TDP1 block: qHTS Assay for Inhibitors of Tyrosyl-DNA Phosphodiesterase (TDP1); recombinant TDP1, AlphaScreen DNA substrate cleavage; Potency, µM (series often up to 130 µM), inactives show top-dose activity change, negative = inhibition, actives largely listed as inhibitors; 350,000 tested, 0.28% active; AID 485290, 2010; also: potency is read from the fitted curve at half-maximal effect; % is scaled to controls: 0 for no effect and ±100 for the full control effect; nearly all actives have a fitted effect of over 40% in size
Target sequence (Q9NUW8 whole entry, looked up): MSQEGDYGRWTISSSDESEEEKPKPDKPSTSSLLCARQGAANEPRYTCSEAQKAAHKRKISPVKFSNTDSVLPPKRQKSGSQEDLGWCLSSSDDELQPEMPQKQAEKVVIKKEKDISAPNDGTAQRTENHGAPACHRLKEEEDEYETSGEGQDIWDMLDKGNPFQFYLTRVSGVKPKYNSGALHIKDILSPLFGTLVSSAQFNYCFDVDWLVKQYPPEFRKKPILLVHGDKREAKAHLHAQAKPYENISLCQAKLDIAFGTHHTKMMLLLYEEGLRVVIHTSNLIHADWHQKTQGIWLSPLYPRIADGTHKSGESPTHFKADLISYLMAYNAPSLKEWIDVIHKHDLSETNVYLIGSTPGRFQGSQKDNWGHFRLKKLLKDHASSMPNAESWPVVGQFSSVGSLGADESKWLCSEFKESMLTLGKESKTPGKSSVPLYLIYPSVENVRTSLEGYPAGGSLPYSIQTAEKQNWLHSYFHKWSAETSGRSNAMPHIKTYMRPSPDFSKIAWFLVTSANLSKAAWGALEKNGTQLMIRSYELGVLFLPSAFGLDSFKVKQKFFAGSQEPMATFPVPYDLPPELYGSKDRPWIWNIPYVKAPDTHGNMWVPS
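Signal: AlphaScreen proximity between streptavidin donor and anti-FITC acceptor beads on intact substrate. Reaction: Tdp1 1 nM, substrate 15 nM final, 5 min RT after 15 min compound preincubation.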
Numbers without * were called inactive; ? = inconclusive; · = no result given; [ ] = another dose, or the depositor's remark. In the library only some 16% were active in any assay of this set; here they are far more common. Unless noted, calls follow the shape of the dose curve; as a rule, active = well fitted curve in the direction sought with a large enough effect; inconclusive = small, poorly fitted or top-dose-only effect, or another doubt; inactive = no such curve, though single readings can be large; an effect the other way counts as inactive or inconclusive.

SMILES	uPA surface inh	DT40 TDP1 CPT	DT40 TDP1 no CPT	miR-21 reporter	TDP1 block
Cc1ccccc1Cn1cnc2nc3c(cc2c1=O)CC(C)CC3 (configuration not stated)	·	16.4µM*	2.59µM*	-25.6%	-0.6%
CCOc1ccccc1Nc1cc2n(c(=O)n1)CCc1cc(OC)c(OC)cc1-2	-7.4%	?	14.6µM*	-27.8%	·
COc1cc(C2c3cc4c(cc3OC(NCCc3ccccc3)C2C)OCO4)cc(OC)c1OC (configuration not stated)	-14.2%	1.03µM*	0.82µM*	·	·
Cc1ccccc1Cn1cnc2c(cnn2C(C)(C)C)c1=O	-6.6%	?	?	-2.7%	-4.4%
COc1ccc(N(C)S(=O)(=O)c2cccc(C(=O)Nc3nc4ccccc4[nH]3)c2)cc1	-8.8%	23.1µM*	?	15.9%	9.3%
CC(NC(=O)Cc1ccc(F)cc1)c1ccc(F)cc1 (configuration not stated)	-10.4%	-20.9%	-28.3%	-5.7%	-4.5%
COc1ccc(N2CC(C(=O)Nc3nnc(Cc4ccccc4)s3)CC2=O)cc1 (configuration not stated)	1.8%	-4.1%	-8.6%	1.7%	2.8%[0.0935 µM]
CC1CCCCN1C(=O)COC(=O)C1CCN(S(=O)(=O)c2ccc(Cl)c(C(F)(F)F)c2)CC1 (configuration not stated)	2.5%	-5.6%	-19.9%	·	0.2%
COCc1cc(C)n(CC(=O)N2CCCC2)c(=O)c1C#N	0.0%	-18.6%	17.1%	-1.6%	5.1%
CNc1nc(C)c([N+](=O)[O-])c(Nc2ccc(OC)cc2)n1	-3.2%	?	23.1µM*	-0.9%	·
Cc1ccc(-n2nnnc2SCC(=O)c2cc(C)n(-c3cc(C)on3)c2C)c(C)c1	-17.9%	23.1µM*	23.1µM*	1.1%	-4.2%
CCCC(O)c1nc2ccccc2n1CCCOc1ccc(Cl)cc1 (configuration not stated)	·	3.66µM*	3.26µM*	-27.9%	8.6%
COc1ccc(OC)c(C(c2nnnn2C2CCCC2)N2CCN(c3ccccc3)CC2)c1 (configuration not stated)	5.0%	?	20.6µM*	-3.6%	9.6%
CCc1ccc(OCC2NCCc3cc(OC)c(OC)cc32)cc1 (configuration not stated)	5.9%	?	18.4µM*	-19.6%	2.1%
CCc1ccc(/C=C2\SC(N3CCCC3)=NC2=O)cc1	-10.9%	0.5%	?	-56.5%	-3.7%
CCOc1ccc(CCNC(=O)CSc2nc3ccccc3nc2Cc2ccc(C)cc2)cc1OCC	·	-29.1%	-20.9%	19.1%	0.0%
COc1cc(-c2noc(-c3ccc(NCc4ccco4)c([N+](=O)[O-])c3)n2)cc(OC)c1OC	·	11.6µM*	7.31µM*	-17.4%	0.0%
Fc1ccc(Cn2nnnc2C(c2cccs2)N2CCN(C3CCCCC3)CC2)cc1 (configuration not stated)	12.8%	14.6µM*	16.4µM*	4.9%	-2.4%
COc1cccc(Cn2c(=O)c(C)nc3cnc(Nc4cccc(OC)c4)nc32)c1	·	21.4%	-18.6%	·	·
COc1cc(/C=N/Nc2ccccc2)ccc1OC(=O)c1cccs1	5.4%	-6.7%	-2.3%	-21.6%	6.9%
COc1ccc2[nH]c3c(NCCC4=CCCCC4)ncnc3c2c1	-19.0%	2.59µM*	2.91µM*	4.8%	6.2%
COC(=O)c1cccc(-c2ccc(/C=N/N3C(=O)C4C5C=CC(C6CC56)C4C3=O)o2)c1 (configuration not stated)	0.6%	-1.4%	-8.5%	-0.3%	-2.5%
Cc1ccccc1-n1nc(CO)c(C(=O)NCCc2ccccc2)n1	·	?	?	0.7%	0.0%
CCN(CC)c1ccc(NC(=O)C(NS(=O)(=O)c2cccs2)C(C)C)c(C)c1 (configuration not stated)	·	20.6µM*	20.6µM*	1.0%	0.9%
COc1ccc(-c2ccc(CN3C(CC(C)C)C(=O)N(Cc4cn(Cc5ccco5)nn4)CCS3(=O)=O)cc2)cc1OC (configuration not stated)	·	?	16.4µM*	·	·
SMILES	uPA surface inh	DT40 TDP1 CPT	DT40 TDP1 no CPT	miR-21 reporter	TDP1 block
CCC1=Nc2cc(C(=O)NCCCOC)ccc2Sc2ccc(Br)cc21	·	1.3µM*	1.3µM*	28.7%	7.5%
COc1ccc(Nc2nnc(-c3ccc(C)c(S(N)(=O)=O)c3)c3ccccc23)cc1	·	18.4µM*	18.4µM*	5.7%	1.3%[12.3 µM]
Cc1[nH]c(=O)[nH]c(=O)c1S(=O)(=O)N(C)Cc1ccccc1	3.0%	-18.2%	-0.4%	0.2%	6.1%
CCc1cnc(Nc2nc(C(N)Cc3ccc(F)cc3)cs2)nc1 (configuration not stated)	·	11.6µM*	18.4µM*	·	·
Cc1cc(-c2ccc(S(=O)(=O)Nc3ccc(Br)c(C)c3)s2)on1	·	23.1µM*	14.6µM*	15.8%	0.0%
COc1ccccc1N(C)S(=O)(=O)c1ccc(C(=O)OCC(=O)Nc2cc(C)on2)cc1	8.4%	0.8%	1.9%	-0.3%	0.0%
CCSc1ccc2cc(OC)ccc2[n+]1CC	-4.4%	5.8µM*	7.31µM*	5.8%	2.6%
Cc1[nH]n(-c2ccc(Cl)cc2)c(=O)c1/C=N/c1nnc(-c2ccccc2)s1	-0.2%	?	16.4µM*	-19.0%	5.7%
COc1ccc(CCn2nnc3ccccc3c2=O)cc1OC	·	-23.9%	?	·	·
O=C(NCc1ccccc1F)c1sc2ncccc2c1-n1cccc1	·	23.1µM*	?	0.6%	11.2%
Cc1nnc(NC(=O)c2ccc3c(c2)C(=O)N(CC2CCCO2)C3=O)s1 (configuration not stated)	?	-3.3%	-9.2%	-9.4%	0.0%
S=C(NCC1CCCO1)Nc1cccc2ccccc12 (configuration not stated)	-0.9%	0.5%	-15.1%	-7.1%	-6.0%
CCC(C)NC(=O)CNS(=O)(=O)c1ccc(C)cc1 (configuration not stated)	-0.5%	6.0%	1.9%	-7.1%	-2.2%
CC(C)C1Oc2ccccc2N(CC(=O)N(Cc2ccccn2)CC2CCCO2)C1=O (configuration not stated)	·	-26.2%	?	-3.1%	2.0%
Cc1ccc(C(=O)OCC(=O)NC(=O)NCc2ccccc2)cc1C	-2.4%	2.4%	11.6%	·	-0.6%

Screens from PubChem.
